Source: PubChem BioAssay (NCI)
Compounds without any hit were thinned out: in the full panel of roughly 83,000, 20% have a hit.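 Cell lines were cultured in 96-well plates, exposed to a single compound concentration, and assessed for percent growth 48 hours later.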 A number with no mark means an inactive call. Active and inactive are the calls of the source. Rule for the calls: active = growth percent below 10; inactive = the rest.

Legend:
Experiment in all cases: NCI-60 one-dose screen, 48 h (100 = growth as untreated, 0 = no growth, -100 = all killed)
Conditions in all cases: 10 µM unless noted
SK-MEL-2 melanoma = test system: SK-MEL-2 melanoma
EKVX NSCLC = test system: EKVX NSCLC
SN12C renal = test system: SN12C renal
UO-31 renal = test system: UO-31 renal
TK-10 renal = test system: TK-10 renal
ACHN renal = test system: ACHN renal
CAKI-1 renal = test system: CAKI-1 renal
A498 renal = test system: A498 renal
CCRF-CEM leukemia = test system: CCRF-CEM leukemia
MOLT-4 leukemia = test system: MOLT-4 leukemia
SR leukemia = test system: SR leukemia
RPMI-8226 leukemia = test system: RPMI-8226 leukemia
OVCAR-8 ovarian = test system: OVCAR-8 ovarian
OVCAR-5 ovarian = test system: OVCAR-5 ovarian
OVCAR-4 ovarian = test system: OVCAR-4 ovarian
SK-OV-3 ovarian = test system: SK-OV-3 ovarian
IGROV1 ovarian = test system: IGROV1 ovarian
OVCAR-3 ovarian = test system: OVCAR-3 ovarian
HS 578T breast = test system: HS 578T breast
NCI/ADR-RES ovarian = test system: NCI/ADR-RES ovarian

Row | Structure (SMILES) | growth (SK-MEL-2 melanoma) | growth (EKVX NSCLC) | growth (SN12C renal) | growth (UO-31 renal) | growth (TK-10 renal) | growth (ACHN renal) | growth (CAKI-1 renal) | growth (A498 renal) | growth (CCRF-CEM leukemia) | growth (MOLT-4 leukemia) | growth (SR leukemia) | growth (RPMI-8226 leukemia) | growth (OVCAR-8 ovarian) | growth (OVCAR-5 ovarian) | growth (OVCAR-4 ovarian) | growth (SK-OV-3 ovarian) | growth (IGROV1 ovarian) | growth (OVCAR-3 ovarian) | growth (HS 578T breast) | growth (NCI/ADR-RES ovarian)
1 | COc1cc(/C=N\NC(=O)CN2CCN(c3cc4c(cc3F)c(=O)c(C(=O)N/N=C/c3cc(OC)c(OC)c(OC)c3)cn4C3CC3)CC2)cc(OC)c1OC | -26.2% (active) | 55.2% | -25.8% (active) | 71.8% | 64.2% | 93.7% | 77.7% | 46.6% | 4.32% (active) | 0.748% (active) | 2.97% (active) | 0.709% (active) | 22.4% | 19.6% | -17.7% (active) | 19.2% | -16.6% (active) | -75.2% (active) | -0.587% (active) | 103%
2 | CCOC(=O)c1c(/N=C2\SC(=O)/C(=C\C(=O)OC)N2NC)sc2c1CCN(C(=O)OCC)C2 | 92.5% | 89.1% | 98.9% | 87% | 121% | 102% | 103% | 110% | 101% | 106% | 103% | 95.3% | 103% | 102% | 99.1% | 109% | 102% | 106% | 103% | 103%
3 | O=C(CCl)N(C1CCCCC1)C1CCCCC1 | 108% | 104% | 107% | 98.3% | 104% | 109% | 98.7% | 91.7% | 42.6% | 110% | 100% | 112% | 104% | 111% | 89.7% | 117% | 96.7% | 114% | 105% | 105%
4 | Clc1cccc(-c2cc(-c3ccc4c(c3)OCCO4)[nH]n2)c1 | 17.9% [25 µM] | 24.3% [25 µM] | 36.3% [25 µM] | 44.2% [25 µM] | 61% [25 µM] | 44.7% [25 µM] | 29% [25 µM] | 6.47% [25 µM] (active) | 17.9% [25 µM] | 25.8% [25 µM] | 29.3% [25 µM] | 21.4% [25 µM] | 38.2% [25 µM] | 37% [25 µM] | 68.3% [25 µM] | 45.6% [25 µM] | 39.9% [25 µM] | 12.8% [25 µM] | 47% [25 µM] | 3.35% [25 µM] (active)
5 | Cc1cc(N/N=C/c2nc(-c3ccc(Br)cc3)oc2C)c2cc(Cl)ccc2n1 | 110% | 95.7% | 48.4% | 86.6% | 114% | 86.9% | 96.2% | 85.5% | -16.6% (active) | 3.49% (active) | 5.46% (active) | -9.52% (active) | 41.4% | 102% | -74.2% (active) | 104% | 92.6% | 45.2% | 106% | 69.2%
6 | CC(C)CSc1nc(NN)c(C#N)c(-c2ccc(F)cc2)n1 | 67.9% | 89.4% | 79.9% | 55.8% | 92.1% | 60.6% | 67.9% | 68.2% | 61.6% | 80.3% | 74.8% | 61.2% | 72% | 89.4% | 57.8% | 60.9% | 72.5% | 59.1% | 78.3% | 50.8%
7 | COc1ccc(Cn2cc3c(c2-c2cc(OC)c(OC)c(OC)c2)CCc2cnoc2-3)cc1 | 42.8% | 34.8% | 34.6% | 30.4% | 73.8% | 33.1% | 21.2% | 3.83% (active) | 12.9% | 23.3% | 13.1% | 23.4% | 34.6% | 47.7% | 22.6% | -0.435% (active) | 7.18% (active) | -5.4% (active) | 15.9% | 20.1%
8 | O=C(O)Cc1cccc(=O)c(O)c1C(=O)O | 97.5% | 110% | 101% | 84.2% | 108% | 101% | 96.1% | 114% | 98.3% | 106% | 103% | 88.8% | 105% | 96.4% | 117% | 107% | 110% | 114% | 112% | 117%
9 | CCOC(=O)C1CCNC(=O)C1=O (stereo not given) | 107% | 122% | 97.3% | 94.2% | 103% | 105% | 97.8% | 110% | 93.7% | 96.6% | 88.9% | 96.8% | 110% | 104% | 119% | 117% | 130% | 122% | 119% | 105%
10 | OCCCCCCNc1ncnc2cc(Cl)ccc12 | 100% | 105% | 99.9% | 69.7% | 94.1% | 102% | 90.3% | 104% | 78.2% | 84.5% | 64.8% | 83.6% | 94.1% | 119% | 76.2% | 81.3% | 112% | 92.4% | 105% | 95.7%
11 | C=C[C@@H]1C[C@@H]2Cc3cc(Cl)ccc3N1O2 | 107% | 90.2% | 94.9% | 101% | 101% | 104% | 88.7% | 85.6% | -61.3% (active) | 26.4% | 92.4% | 84.9% | 99.4% | 97.8% | 102% | 101% | 112% | 109% | 97.1% | 101%
12 | CCN1CCN(CC(=O)N2c3cccc4cccc(c34)N(C(=O)CN3CCN(CC)CC3)C2c2cn(-c3ccccc3)nc2-c2cccc([N+](=O)[O-])c2)CC1 | -9.31% (active) | 36.5% | -53% (active) | -26.1% (active) | -41.4% (active) | -43.6% (active) | -5.5% (active) | 74.7% | -33.6% (active) | -33.7% (active) | -48% (active) | -39.3% (active) | -9.32% (active) | 1.54% (active) | -76.4% (active) | 115% | -29.1% (active) | -70.8% (active) | 69.6% | 47.3%
13 | O=c1cc(Cc2ccc([N+](=O)[O-])cc2)[nH]c(=O)[nH]1 | 94.6% | 115% | 98.4% | 67% | 97.9% | 98.1% | 110% | 110% | 91.1% | 94.9% | 91.9% | 91.6% | 103% | 98.2% | 108% | 99.1% | 117% | 126% | 100% | 109%
14 | COc1cc2c(cc1OCCCN1CCN(CCCn3c4ccccc4c4ccccc43)CC1)N=C[C@@H]1CCCN1C2=O | -78.1% (active) | -86.8% (active) | -47.9% (active) | -91.7% (active) | -79.6% (active) | -100% (active) | -75% (active) | -96.9% (active) | -11.4% (active) | -39.6% (active) | -34.7% (active) | -57.4% (active) | -6.46% (active) | 3.88% (active) | -39.5% (active) | -80.5% (active) | -64.6% (active) | -91.1% (active) | -54.5% (active) | 1.66% (active)
